Data taken from PubChem BioAssay (NCI).
Where “and” joins values, the source holds several entries; their conditions need not be identical. Equal values may be shown once. Compounds without any hit were thinned out: in the full panel of roughly 79,000, 15% have a hit. Calls of active or inactive are those of the source. Cut-off read from the data, not from the text of the source: active = growth inhibition above about 70%; inactive = the rest. Where a SMILES comes first, the peptide text is derived from it. The star is where a group is joined. Cbz = O=C(OCc1ccccc1)*

Assays:
[1] = NCI Yeast Anticancer Drug Screen. Data for the rad50 strain (AID 155);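 note: 0% = growth of vehicle-only cultures of the same strain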; conditions: S. cerevisiae rad50 strain growth inhibition, active compounds read high; at 50.0 µM unless noted
Summary of the method: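 Relative growth inhibition (compound vs vehicle) was measured in yeast with a defined repair-gene alteration.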

[2] = NCI Yeast Anticancer Drug Screen. Data for the mec2-1 strain (AID 157); conditions: S. cerevisiae mec2-1 strain, active compounds read high; at 50.0 µM unless noted
Summary of the method: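 Cells of the genetically defined mec2-1 yeast strain are incubated with test compound. Inhibition of growth is calculated against vehicle-treated controls.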

[3] = NCI Yeast Anticancer Drug Screen. Data for the sgs1 mgt1 strain (AID 161);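 note: 0% = growth of cultures given vehicle only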; conditions: S. cerevisiae sgs1 mgt1 strain, active compounds read high; at 50.0 µM unless noted
Summary of the method: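 Test agents were incubated with a DNA-repair-mutant yeast strain. Growth was then read and compared against vehicle-treated controls.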

[4] = NCI Yeast Anticancer Drug Screen. Data for the cln2 rad14 strain (AID 165);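 note: 0% = growth equal to vehicle treated cultures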; conditions: S. cerevisiae cln2 rad14 strain, active compounds read high; at 50.0 µM unless noted
Summary of the method: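 The screen exposed genetically defined yeast (cln2 rad14) to test compounds and scored growth inhibition relative to vehicle-treated controls.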

[5] = NCI Yeast Anticancer Drug Screen. Data for the bub3 strain (AID 167); conditions: S. cerevisiae bub3 mutant strain, active compounds read high; at 50.0 µM unless noted
Summary of the method: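 Screening used yeast with an engineered genetic alteration affecting cell cycle control. Compound-exposed cultures were compared with vehicle cultures, and reduced growth was taken as inhibition.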

[6] = NCI Yeast Anticancer Drug Screen. Data for the mlh1 rad18 strain (AID 175); conditions: S. cerevisiae mlh1 rad18 strain growth inhibition, active compounds read high; at 50.0 µM unless noted
Summary of the method: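 Compound-treated yeast growth, normalised to vehicle controls. Strain bears defined DNA repair mutations.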

Measured: growth inhibition

O=C(Oc1ccc(Cl)cc1)c1ccc([N+](=O)[O-])cc1
inactive: [1] 12.2% | [2] 26.1% | [3] 9.9% | [4] 2.7% | [5] 8.65% | [6] 0.2%

Cc1cc(C)c2ccc(Cl)nc2n1
inactive: [1] -6.75% | [2] 0.55% | [3] -7.35% | [4] 9.35% | [5] -4.35% | [6] 6.1%

CCCCCC(=O)CC(=O)C(CC)CC
inactive: [1] 16.4% | [2] 12.9% | [3] -1.55% | [4] 1.35% | [5] 6.5% | [6] 12.9%

O=C(c1ccccc1)c1ccc(NC(=O)C(F)(F)F)cc1
inactive: [1] 15.7% | [2] 5.9% | [3] 3.85% | [4] 4.75% | [5] -0.15% | [6] 18.9%

CCOC(=O)CCC(NC(=O)C(Cc1ccccc1)NC(=O)OCc1ccccc1)C(=O)OCC (stereo not drawn) (Cbz-Phe-Glu(OEt)-OEt; configuration not given here)
inactive: [1] 3.9% | [2] -2.9% | [3] -0.2% | [4] -6.25% | [5] -7.85% | [6] -59.4%

Cc1ccc2c(c1)C1(c3ccc(Cl)cc3Cl)Oc3ccc(C)cc3C(c3ccc(Cl)cc3Cl)(O2)O1
inactive: [1] -1.5% | [2] 1.5% | [3] 3.1% | [4] -4.65% | [5] -2.7% | [6] 16.6%

COS(=O)(=O)N(C)c1nc(N(C)C)nc(N(C)C)n1
inactive: [1] -2.25% | [2] -12.2% | [3] -1.2% | [4] 22.9% | [5] 3.95% | [6] -0.95%

CC(=O)CC(=O)NCC1CCC(CNC(=O)CC(C)=O)CC1 (centres undefined)
inactive: [1] -26.6% | [2] -33% | [3] -13.9% | [4] -1.45% | [5] -54.3% | [6] -48.8%

C=CCN1C(=O)CS/C1=N/NC(=O)C(O)(c1ccccc1)c1ccccc1
inactive: [1] -19.6% | [2] -47.7% | [3] 6.1% | [4] -25.4% | [5] -24.3% | [6] -4.05%

O=[N+]([O-])c1ccc(NN=C2CCCCC2)c([N+](=O)[O-])c1
inactive: [1] 9.1% | [2] -18.2% | [3] 1.8% | [4] -39.6% | [5] 2.7% | [6] 30.6%

COC(=O)c1cc(NC(=O)Nc2cccc(C(C)=O)c2)cc(C(=O)OC)c1
inactive: [1] -9.75% | [2] 31.2% | [3] 25.6% | [4] -10.2% | [5] 37.6% | [6] 36.4%

O=C1CCC2OC(=O)C3CCCC1C23 (centres undefined)
inactive: [1] -6.05% | [2] -1.85% | [3] -19% | [4] 0.1% | [5] -2.65% | [6] -14.2%

O=C(Cc1nc2ccc(C(=O)c3ccccc3)cc2[nH]c1=O)C(=O)Nc1ccc(C(F)(F)F)cc1[N+](=O)[O-]
inactive: [1] 8.45% | [2] 14.7% | [3] -3.9% | [4] -6.25% | [5] -12.1% | [6] 18.1%

CC(C)NC(=O)OCc1c(COC(=O)NC(C)C)c(-c2ccccc2)n(C)c1-c1ccccc1
inactive: [1] 12.6% | [2] 2.05% | [3] 6.05% | [4] -5.7% | [5] 1.85% | [6] 32.8%

COc1cccc2c(SC)c(C)[nH]c12
inactive: [1] 14.9% | [2] -0.4% | [3] 18.8% | [4] -0.05% | [5] -19.8% | [6] 14.8%

CCN(CC)C(=S)SCC(=O)Nc1nc2c(s1)CCCC2
inactive: [1] -9.25% | [2] -1.25% | [3] -34.2% | [4] 3.75% | [5] 11.3% | [6] 6.9%

CNC(=O)Nc1cccc(C(=O)O)c1
inactive: [1] -0.3% | [2] -16.8% | [3] -11.1% | [4] -50.9% | [5] 4.35% | [6] 4.35%

Cn1nnnc1NCc1ccccc1
inactive: [1] -2.55% | [2] 5.35% | [3] -5.85% | [4] -24.6% | [5] -2% | [6] 5.15%

CCO[C@@H]1OC(=O)[C@H]2C(c3ccc(Cl)cc3)=NO[C@@H]12
inactive: [1] -13.4% | [2] -33.7% | [3] 0.05% | [4] 3.6% | [5] 29.8% | [6] -4.9%

Nc1ncnc2c1c(-c1nnc(-c3ccccc3)c(-c3ccccc3)n1)cn2C1OC(CO)C(O)C1O (centres undefined)
inactive: [1] 44.1% | [2] -2.8% | [3] 38% | [4] -13.3% | [5] -4.25% | [6] 9.9%

CC1CCC(OC(=O)CCC2CCCCC2)CC1 (centres undefined)
inactive: [1] -1.6% | [2] -12.1% | [3] 4.35% | [4] -34.2% | [5] -12.4% | [6] -18.3%

CCC1(CC)SC=C(C)NC1=O
inactive: [1] -4.65% | [2] -1.65% | [3] 12.6% | [4] -24.7% | [5] -14.7% | [6] 6.75%

CC(C)(C)N=NNc1cn(C2OC(CO)C(O)C2O)c(=O)[nH]c1=O (centres undefined)
inactive: [1] -16.3% | [2] -17.6% | [3] -16.9% | [4] 9.5% | [5] -6.2% | [6] -15.7%

COC(=O)N1C=NC2C3(C)C(C)=C(C)C3(C)C21C (centres undefined)
inactive: [1] 0.35% | [2] -3.55% | [3] -4.1% | [4] -24.9% | [5] -0.4% | [6] -7.45%

CC1(C)CC[C@]2(C(=O)O)CC[C@]3(C)C(=CC[C@@H]4[C@@]5(C)CC[C@H](OC6OC(CO)C(O)C(O)C6O)C(C)(C)[C@@H]5CC[C@]43C)[C@@H]2C1 (some centres undefined)
active: [1] 76.2% | [2] 74.8% | [4] 74.2% | [5] 82.4%
inactive: [3] 47.9% | [6] 54.4%

O=C1C(c2ccccc2)=C(c2ccccc2)C1(Cl)Cl
inactive: [1] -5.95% | [2] -6.1% | [3] 44.3% | [4] 37.6% | [5] 17.9%
active: [6] 88.4%

Cc1ccc(NC(=O)CCCl)cc1
inactive: [1] 3.4% | [2] -1.55% | [3] 2.05% | [4] -19.1% | [5] -0.5% | [6] -14.3%

OCCNc1ncnc2c1ncn2C1OC(CO)C(O)C1O (centres undefined)
inactive: [1] 6.3% | [2] 5.25% | [3] -12.3% | [4] -23.9% | [5] -20% | [6] 22%

CN(C)c1ccc(Cc2ccc(N(C)C)cc2N)cc1
inactive: [1] -0.85% | [2] 2.2% | [3] 2.75% | [4] 10.1% | [5] -25.2% | [6] -4.05%

NC(Cc1ccccc1)C(=O)NC(Cc1ccccc1)C(=O)O (stereo not drawn) (H-Phe-Phe-OH; configuration not given here)
inactive: [1] 19.6% and 11.1% | [2] -0.8% and -19.4% | [3] 12.6% and -2.9% | [4] -16.1% and -19.3% | [5] 6.2% and 4.05% | [6] 1.6% and 7.7%

OC1CN(c2ccc(Br)cc2)CC(O)CN(c2ccc(Br)cc2)C1 (centres undefined)
active: [1] 98.7% | [2] 99.7% | [3] 99.7% | [4] 99.5% | [5] 99.5% | [6] 99.7%

CCOC(=O)C/C(O)=C(/C=N/C(=S)NNC(C)=O)C(=O)OCC
inactive: [1] -27.1% | [2] -28.9% | [3] -32.2% | [4] 2.65% | [5] -19.6% | [6] -8.65%

O=C1OC(c2ccccc2)=N/C1=C\c1ccccc1
inactive: [1] -24% and 23.1% | [2] -12.6% and 10.6% | [3] -15.5% and 20.9% | [4] -5.7% and -23.2% | [5] 3.9% and -15.2% | [6] -8.7% and 26.8%

CCCCOC(c1ccccc1)c1ccccc1
inactive: [1] -19.8% | [2] -18.6% | [3] -11.8% | [4] -17.8% | [5] -4.25% | [6] 1.95%

CCCCCCCCCCCCC(C)O (centres undefined)
inactive: [1] -23.2% | [2] -50.1% | [3] -18.8% | [4] 5.05% | [5] -21.1% | [6] -24.8%

O=[N+]([O-])c1cc(N(c2ccccc2)c2ccccc2)c(Cl)cc1Cl
inactive: [1] -8.35% | [2] -16.1% | [3] -27.1% | [4] -2.55% | [5] 5.5% | [6] -3%

CCn1c2ccccc2c2cc(N=Nc3ccc4c(c3)c3ccccc3n4CC)ccc21
inactive: [1] 44.5% | [2] 14.7% | [3] 19.9% | [4] 41.2% | [5] 45.2% | [6] 35.5%

ClCCCCCNC1CCCCC1
inactive: [1] -1.2% | [2] -45.6% | [3] -4.3% | [4] -15.7% | [5] -17.2% | [6] -14.2%

Nc1c(I)cc(I)c(C(=O)O)c1I
inactive: [1] -44% | [2] -31.9% | [3] -17% | [4] -14.8% | [5] -25.4% | [6] -39.1%
